Results published in the supplement of paper PMC13380429.

Columns and labels:
[1] = tested on: Vero E6 infected with SARS-CoV-2; assay: morphology score (similarity to uninfected cells); higher = more like uninfected cells; conditions: 24 h
[2] = tested on: Vero E6 infected with SARS-CoV-2; assay: SARS-CoV-2 infection rate relative to infected DMSO; higher = more infection, active = 60 or less; conditions: 24 h

Compound | morphology score [1] | SARS-CoV-2 infection rate [2]
CN(C)CCOC(c1ccccc1)c1ccccc1.Cn1c(=O)c2[nH]c(Cl)nc2n(C)c1=O [dimenhydrinate] (10 µM) | -0.0688 | 110% (inactive)
O=c1[nH]c(=O)c2ccccc2o1 [carsalam] (10 µM) | 0.265 | 85% (inactive)
CCCC(=O)C1(c2ccccc2)CCN(C(=O)[C@@H](Cc2ccc(OC)cc2)NC(=O)[C@@H](N)Cc2cncn2C)CC1 (10 µM) | 0.106 | 98% (inactive)
C(=C\c1ccccc1)/CN1CCN(CCOC(c2ccccc2)c2ccccc2)CC1 (10 µM) | 0.33 | 82.5% (inactive)
CN(N=O)C(=O)N[C@@H](C=O)[C@@H](O)[C@H](O)[C@H](O)CO [streptozotocin] (10 µM) | 0.0397 | 96% (inactive)
Cc1nc2c(O)cccc2c(=O)[nH]1 (10 µM) | -0.0261 | 114% (inactive)
N=C(Nc1ccccc1)Nc1ccccc1 [diphenylguanidine] (10 µM) | 0.216 | 98% (inactive)
O=[N+]([O-])c1c(Nc2cc(F)cc(Cl)c2)ccc2nonc12 (10 µM) | 0.097 | 94.5% (inactive)
COc1ccsc1CNCC[C@@]1(c2ccccn2)CCOC2(CCCC2)C1 (10 µM) | -0.0456 | 103% (inactive)
CC[N+](CC)(CC)CCOc1ccc(/C=C/c2ccccc2)cc1 (10 µM) | -0.141 | 105% (inactive)
CCOC(=O)C1=C(C)NC(=S)NC1c1cccc(O)c1 (stereo not drawn) [monastrol] (10 µM) | 0.0534 | 93% (inactive)
NC(=O)NCCC[C@H](N)C(=O)O [L-citrulline] (10 µM) | 0.035 | 112% (inactive)
N#Cc1ncccn1 [2-cyanopyrimidine] (10 µM) | 0.0613 | 108% (inactive)
O=S1(=O)OC(c2ccc(O)cc2)(c2ccc(O)cc2)c2ccccc21 [phenolsulfonphthalein] (10 µM) | 0.1 | 105% (inactive)
CC(C)CCNC(=O)[C@H](CC(C)C)NC(=O)[C@H]1O[C@@H]1C(=O)O [loxistatin-acid] (10 µM) | 0.296 | 88% (inactive)
[N-]=[N+]=N[C@]1(CO)O[C@@H](n2ccc(N)nc2=O)[C@H](O)[C@@H]1O (10 µM) | 0.0194 | 109% (inactive)
CSC[C@H](N)C(=O)O [S-methylcysteine] (10 µM) | 0.000717 | 102% (inactive)
O=c1[nH]c2ccccc2c(=O)n1CCCN1CCN(c2ccccc2)CC1 [pelanserin] (10 µM) | 0.0358 | 104% (inactive)
CC(C)(C)NC[C@H](O)COc1nsnc1N1CCOCC1 [timolol] (10 µM) | -0.002 | 98.5% (inactive)
COc1c(C)c2c(c(O)c1C/C=C(\C)CCC(=O)O)C(=O)OC2 [mycophenolic-acid] (10 µM) | -0.0923 | 114% (inactive)
COc1cc(C)c(/C=C/C(C)=C/C=C/C(C)=C/C(=O)O)c(C)c1C [acitretin] (10 µM) | -0.0971 | 116% (inactive)
OC[C@H]1O[C@@H](O[C@@H]2[C@@H](CO)OC(O)(CO)[C@H]2O)[C@H](O)[C@@H](O)[C@H]1O (mixture of isomers) [lactulose] (10 µM) | -0.0368 | 97.5% (inactive)
O=C(CN1C(=O)C2(CCCC2)NC[C@H]1c1cc(F)cc(F)c1)Nc1ccc2c(c1)C[C@@]1(C2)C(=O)Nc2ncccc21 (10 µM) | 0.0766 | 101% (inactive)
N#CCNC(=O)c1ccc(-c2ccnc(Nc3ccc(N4CCOCC4)cc3)n2)cc1 (0.833333 µM) | 0.412 | 103% (inactive)
CCCCCCCCCC(=O)O[C@H]1CC[C@H]2[C@@H]3CCC4=CC(=O)CC[C@@H]4[C@H]3CC[C@]12C [Nandrolone decanoate] (10 µM) | -0.019 | 103% (inactive)
COc1ccc2c(c1)[C@]13CCCC[C@@H]1[C@H](C2)N(C)CC3 [dextromethorphan] (10 µM) | -0.0426 | 112% (inactive)
Cn1c(=O)c2[nH]cnc2n(C)c1=O [aminophylline] (10 µM) | 0.187 | 95% (inactive)
CCc1cn([C@H]2C[C@H](O)[C@@H](CO)O2)c(=O)[nH]c1=O [edoxudine] (10 µM) | 0.0361 | 108% (inactive)
Cc1c(Cl)cccc1Nc1ccccc1C(=O)O [tolfenamic-acid] (10 µM) | 0.00971 | 110% (inactive)
